According to PubChem BioAssay (EPA / NIEHS):
“And” between values parts separate entries of the source, which are not always exact repeats. Identical values can stand only once. Results filed as inconclusive are left out. Some compounds were tested as several samples or in several runs, with calls that do not always agree. The source made the active and inactive calls. Rule for the calls: active = hit-call score of the fitted dose curve at least 0.9, where 1 is the maximum; inconclusive = response in the unintended direction; inactive = score below 0.9. Where a SMILES comes first, the peptide text is derived from it. [ ]: non-standard residue; d: D form. pGlu = O=C1CC[C@@H](C(=O)O)N1

Target: Cellular tumor antigen p53 (Homo sapiens) (UniProt P04637)
Sequence (P04637 whole entry, looked up): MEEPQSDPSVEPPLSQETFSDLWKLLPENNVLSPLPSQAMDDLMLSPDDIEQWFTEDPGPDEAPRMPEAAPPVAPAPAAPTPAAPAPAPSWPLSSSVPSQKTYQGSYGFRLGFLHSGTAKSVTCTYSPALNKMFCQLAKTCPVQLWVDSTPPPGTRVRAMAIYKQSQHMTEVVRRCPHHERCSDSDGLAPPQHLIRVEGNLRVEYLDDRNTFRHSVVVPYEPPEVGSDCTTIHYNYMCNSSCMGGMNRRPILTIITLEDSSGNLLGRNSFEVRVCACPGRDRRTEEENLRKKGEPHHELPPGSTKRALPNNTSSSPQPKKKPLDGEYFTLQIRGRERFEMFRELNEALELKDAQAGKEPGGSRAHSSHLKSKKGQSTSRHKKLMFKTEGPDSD
Assay: TOX21_p53_BLA_p3_ratio: Tox21 HCT-116 p53 Agonism Beta-lactamase Assay, Ratio, Phase 3 (AID 2283596)
Method in brief: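 HCT116 p53-bla cells (4000/well) given compound in DMSO (217-fold dilution) after 5 h, incubated 16 h at 37C. CCF4-AM substrate 2 h at room temperature; 460/530 nm emission ratio, gain fitted against DMSO.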

SMILES	AC50	outcome
COC(=O)C[C@](O)(CCCC(C)(C)O)C(=O)O[C@@H]1C(OC)=CC23CCCN2CCc2cc4c(cc2[C@H]13)OCO4 (stereo partly specified)	45.4 nM (active) and 43.1 nM (active)	
O=[Se](O)O	548 nM (active)	inactive
C[C@H](CCC(=O)O)[C@H]1CC[C@H]2[C@@H]3CC[C@@H]4C[C@H](O)CC[C@]4(C)[C@H]3C[C@H](O)[C@]12C	87300 nM (active)	inactive

System: not listed separately
Assay: TOX21_p53_BLA_p4_viability: Viability Assessment in the Tox21 HCT-116 p53 Agonism Beta-lactamase Assay, Phase 4 (AID 2283597);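 note: hits lower the luminescence signal meaning cytotoxicity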
Method in brief: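 We seeded HCT116 p53 reporter cells at 4000/well and waited 5 h. We then added compounds in DMSO at a 217-fold dilution and incubated for 16 h. Viability was read as CellTiter-Glo luminescence after 30 min at RT.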

SMILES	AC50	outcome
COC(=O)C[C@](O)(CCCC(C)(C)O)C(=O)O[C@@H]1C(OC)=CC23CCCN2CCc2cc4c(cc2[C@H]13)OCO4 (stereo partly specified)	14 nM (active)	
O=[Se](O)O	26000 nM (active)	inactive
C[C@H](CCC(=O)O)[C@H]1CC[C@H]2[C@@H]3CC[C@@H]4C[C@H](O)CC[C@]4(C)[C@H]3C[C@H](O)[C@]12C	75.1 µM (active) and 36.4 µM (active)	

Target: Cellular tumor antigen p53 (Homo sapiens) (UniProt P04637)
Assay: TOX21_p53_BLA_p5_ratio: Tox21 HCT-116 p53 Agonism Beta-lactamase Assay, Ratio, Phase 5 (AID 2283599)
Method in brief: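 HCT-116 p53-bla cells (4000/well) plated 5 h, dosed with compound (217-fold DMSO dilution) for 16 h at 37 C; CCF4-AM substrate 2 h at room temperature. Activity is the 460/530 nm emission ratio (405 nm excitation), fitted in gain-of-signal direction versus DMSO.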

SMILES	outcome	AC50
CC[C@H](C)[C@H](NC(=O)[C@H](Cc1ccccc1)NC(=O)[C@H](C)NC(=O)[C@H](CC(=O)O)NC(=O)[C@H](CCCCN)NC(=O)[C@H](CO)NC(=O)[C@@H]1CCCN1C(=O)[C@@H]1CCC(=O)N1)C(=O)NCC(=O)N[C@@H](CC(C)C)C(=O)N[C@@H](CCSC)C(N)=O ([pGlu]PSKDAFIGLM-NH2)	inactive	
Oc1ccc(-c2ccc(O)cc2)cc1	inactive	
CCCCC(=O)N(C)C	inactive	
CSc1ccc(C(=O)c2[nH]c(=O)[nH]c2C)cc1	inactive	
CCCCCCCC/C=C\CCCCCCCCCCCC(=O)O	inactive	
C[C@@H]1C[C@H]2[C@@H]3C[C@H](F)C4=CC(=O)C(Cl)=C[C@]4(C)[C@@]3(F)[C@@H](O)C[C@]2(C)[C@@]1(O)C(=O)CO	inactive	
OC[C@H]1O[C@@H](O[C@@H]2[C@@H](CO)O[C@](O)(CO)[C@H]2O)[C@H](O)[C@@H](O)[C@H]1O	inactive	
CC1(C)[C@@H](OC(=O)CCC(=O)O)CC[C@]2(C)[C@H]3C(=O)C=C4[C@@H]5C[C@@](C)(C(=O)O)CC[C@]5(C)CC[C@@]4(C)[C@]3(C)CC[C@@H]12	inactive	
COC(=O)C[C@](O)(CCCC(C)(C)O)C(=O)O[C@@H]1C(OC)=CC23CCCN2CCc2cc4c(cc2[C@H]13)OCO4 (stereo partly specified)	inactive	37.9 nM (active)
CCOC(=O)O[C@]1(C(=O)COC(=O)CC)CC[C@H]2[C@@H]3CCC4=CC(=O)C=C[C@]4(C)[C@H]3[C@@H](O)C[C@@]21C	inactive	
O=C(O)c1ccc(Cl)cc1Cl	inactive	
CC(=O)Nc1ccc(OC(C)=O)cc1	inactive	
O=[Se](O)O	inactive	2460 nM (active)
C[C@@H](CN(C)C)CN1c2ccccc2Sc2ccccc21	inactive	
CCCCCCCCCC#N	inactive	
CC(C)CNCC(C)C	inactive	
CCC(O)C(C)(C)C (stereo unspecified)	inactive	
C[C@H](CCC(=O)O)[C@H]1CC[C@H]2[C@@H]3CC[C@@H]4C[C@H](O)CC[C@]4(C)[C@H]3C[C@H](O)[C@]12C	inactive	86700 nM (active)
O=C(O)CCC(=O)Nc1ccc(S(=O)(=O)Nc2nccs2)cc1	inactive	
